The text below walks through data of PubChem BioAssay (NCI).

Test systems include NCI-H23 lung; NCI-H226 lung; NCI-H322M lung; HOP-62 NSCLC; NCI-H460 lung; HOP-92 NSCLC; A549/ATCC NSCLC; 786-0 renal; COLO 205 colon; DU-145 prostate; K-562 leukemia; MALME-3M melanoma; MDA-MB-231 breast; RXF 393 renal; SF-268 CNS; SF-295 CNS; SF-539 CNS; UACC-257 melanoma; M14 melanoma.
Holding throughout (assay): NCI-60 one-dose screen, 48 h (100 = growth as untreated, 0 = no growth, -100 = all killed)
Holding throughout (settings): 10 µM unless noted

This is part of a sample that, as a whole, favours compounds with a hit. Of some 83,000 tested, about 20% had one in any assay.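 Interpretation: 100, growth as untreated; towards 0, rising growth inhibition; 0, no net growth; 0 to -100, cell death. Compounds scoring below 10 were considered active.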 A number with no mark means an inactive call. Activity calls are given as the source filed them.

As to `COc1cc(/C=C/C(=O)CC(=O)/C=C/c2ccc(OC(=O)C3C4CC5CC(C4)CC3C5)c(OC)c2)ccc1OC(=O)C1C2CC3CC(C2)CC1C3` (configuration not stated), the growth in the test with NCI-H23 lung is 104%; in the test on NCI-H226 lung it was 123%; in the test on NCI-H322M lung, 92.9%; with HOP-62 NSCLC, 99.1%; in the test with NCI-H460 lung, 120%; in the test with HOP-92 NSCLC it was 65.5%. The growth in the test with A549/ATCC NSCLC was 102%; in the test with 786-0 renal, 104%; in the test on COLO 205 colon, 110%; in the test on DU-145 prostate, 120%; in the test on K-562 leukemia, 95.1%; in the test with MALME-3M melanoma, 78.4%. Besides, the growth with MDA-MB-231 breast is 116%; with RXF 393 renal it was 110%; in the test on SF-268 CNS, 104%; in the test with SF-295 CNS, 98.9%; in the test on SF-539 CNS, 108%; with UACC-257 melanoma, 102%. For the same compound, in the test on M14 melanoma, the growth was 105%.
As to `Cc1cnc2nc(-c3ccc(N(C)C)cc3)cn2c1`, the growth is 93.2% in the test on NCI-H23 lung; 102% in the test on NCI-H226 lung; 110% in the test on NCI-H322M lung; 99.5% in the test on HOP-62 NSCLC; 114% in the test with NCI-H460 lung; 104% in the test on HOP-92 NSCLC. Besides, the growth with A549/ATCC NSCLC was 95.5%; in the test with 786-0 renal, 91.5%; with COLO 205 colon it was 120%; in the test with DU-145 prostate, 109%; with K-562 leukemia it was 97.1%; in the test with MALME-3M melanoma it was 97.8%. Also, the growth with MDA-MB-231 breast is 107%; with RXF 393 renal it was 79.7%; with SF-268 CNS it was 122%; in the test on SF-295 CNS, 106%; in the test with SF-539 CNS it was 100%; in the test with UACC-257 melanoma it was 102%. In addition, the growth in the test on M14 melanoma was 100%.
With `NS(=O)(=O)c1ccc(-n2ncc3c(N/N=C/c4ccccc4)ncnc32)cc1`, the growth in the test with NCI-H23 lung was 80.6%; in the test on NCI-H226 lung, 107%; in the test on NCI-H322M lung it was 94.6%; with HOP-62 NSCLC it was 104%; in the test with NCI-H460 lung, 66.4%; with HOP-92 NSCLC, 87.6%. In addition, the growth in the test with A549/ATCC NSCLC is 52%; with 786-0 renal, 93.2%; in the test on COLO 205 colon, 97.5%; in the test with DU-145 prostate it was 73.1%; in the test on K-562 leukemia it was 83.1%; with MALME-3M melanoma, 85.6%. Further, the growth in the test on MDA-MB-231 breast is 101%; with RXF 393 renal, -18.8% (active); in the test with SF-268 CNS it was 76.9%; in the test on SF-295 CNS, 29.8%; with SF-539 CNS, 76.2%; in the test with UACC-257 melanoma, 62.4%. Besides, the growth with M14 melanoma is 116%.
With `CCOC(=O)C(Br)=P(c1ccccc1)(c1ccccc1)c1ccccc1`, the growth with NCI-H23 lung is 109%; with NCI-H226 lung, 104%; in the test with NCI-H322M lung it was 99.4%; in the test with HOP-62 NSCLC it was 114%; with NCI-H460 lung, 116%; in the test on HOP-92 NSCLC, 101%. For the same compound, the growth with A549/ATCC NSCLC was 106%; in the test on 786-0 renal, 103%; with COLO 205 colon, 103%; in the test with DU-145 prostate, 124%; in the test on K-562 leukemia it was 105%; in the test with MALME-3M melanoma it was 94.3%. Further, the growth in the test with MDA-MB-231 breast is 92.6%; in the test on RXF 393 renal, 79.9%; in the test with SF-268 CNS, 120%; in the test on SF-295 CNS it was 110%; in the test with SF-539 CNS it was 101%; in the test with UACC-257 melanoma, 98.9%. In addition, in the test on M14 melanoma, the growth is 111%.
Regarding `COc1cc(/C=C/C(=O)c2c(C)n([O-])c3ccc(Cl)cc3[n+]2=O)cc(OC)c1OC`, the growth in the test on NCI-H23 lung was 81.7%; in the test with NCI-H226 lung, 80.7%; with NCI-H322M lung, 90.5%; in the test with HOP-62 NSCLC, 110%; with NCI-H460 lung, 64.3%; in the test with HOP-92 NSCLC, 78.6%. Besides, the growth with A549/ATCC NSCLC is 71.7%; in the test with 786-0 renal it was 94.4%; in the test with COLO 205 colon it was 86.8%; with DU-145 prostate, 66.8%; in the test on K-562 leukemia, 45.8%; in the test on MALME-3M melanoma, 78.7%. Moreover, the growth was 78.5% in the test with MDA-MB-231 breast; 42.6% in the test on RXF 393 renal; 74% with SF-268 CNS; 114% in the test with SF-295 CNS; 96.9% in the test with SF-539 CNS; 81.3% in the test with UACC-257 melanoma. The growth in the test on M14 melanoma is 78.4%.
As to `CCOc1cc(/C=C/C(=O)CC(=O)/C=C/c2ccc(OC(=O)CNCCN(CC)CC)c(OCC)c2)ccc1OC(=O)CNCCN(CC)CC`, the growth in the test on NCI-H23 lung was -35.6% (active); in the test with NCI-H226 lung, -41.3% (active); in the test on NCI-H322M lung it was -0.873% (active); in the test with HOP-62 NSCLC, -32.1% (active); in the test on NCI-H460 lung, -27.3% (active); with HOP-92 NSCLC, -3.28% (active). Also, the growth is 12.4% with A549/ATCC NSCLC; -91.6% (active) with 786-0 renal; -51.3% (active) in the test on COLO 205 colon; -44.3% (active) in the test on DU-145 prostate; -10.8% (active) in the test with K-562 leukemia; -39.9% (active) with MALME-3M melanoma. Besides, the growth was 5.09% (active) in the test with MDA-MB-231 breast; -79.4% (active) in the test with RXF 393 renal; 3.21% (active) in the test with SF-268 CNS; -18.4% (active) with SF-295 CNS; -58.1% (active) in the test with SF-539 CNS; 23.6% in the test on UACC-257 melanoma. The growth in the test with M14 melanoma was -14.5% (active).
For `O=C(COc1ccc(/C=C2\Cc3ccccc3C2=O)cc1)c1ccc(Cl)cc1`, the growth is 89.2% with NCI-H23 lung; 97.5% in the test with NCI-H226 lung; 123% in the test with NCI-H322M lung; 101% with HOP-62 NSCLC; 101% in the test with NCI-H460 lung; 90.7% with HOP-92 NSCLC. Further, the growth in the test on A549/ATCC NSCLC was 99.6%; in the test on 786-0 renal, 102%; in the test on COLO 205 colon, 117%; with DU-145 prostate, 117%; in the test on K-562 leukemia it was 92.9%; in the test on MALME-3M melanoma, 124%. Moreover, the growth in the test with MDA-MB-231 breast was 82.2%; with RXF 393 renal, 121%; in the test on SF-268 CNS, 120%; with SF-295 CNS it was 121%; in the test on SF-539 CNS, 101%; in the test on UACC-257 melanoma it was 100%. Also, in the test with M14 melanoma, the growth was 104%.
Regarding `COc1ccc(C(=O)/C=C/c2cccc(Nc3ccnc4cc(Cl)ccc34)c2)cc1`, the growth in the test on NCI-H23 lung is 43.2%; in the test with NCI-H226 lung, 54.3%; in the test with NCI-H322M lung, 49.6%; in the test on HOP-62 NSCLC it was 18.8%; in the test with NCI-H460 lung, 31.6%; in the test on HOP-92 NSCLC, 29.1%. Moreover, the growth in the test with A549/ATCC NSCLC was 29.4%; in the test on 786-0 renal, -35.4% (active); in the test on COLO 205 colon it was 45.1%; with DU-145 prostate it was 37%; with K-562 leukemia, 21%; in the test on MALME-3M melanoma it was 44%. The growth with MDA-MB-231 breast is 13.7%; in the test on RXF 393 renal, 41.7%; in the test with SF-268 CNS, 39%; in the test on SF-295 CNS, 30.6%; with SF-539 CNS, 28.4%; in the test on UACC-257 melanoma it was 37.8%. The growth in the test with M14 melanoma was 23.2%.
